These results are taken from the supplement of paper PMC11417369.

The full ranking holds about 25,000 sequences; the median of “ln(normalized median fluorescence intensity)” is about 7.1, and the highest 2% start at about 10. This is one part of a sample in which the highest values are shown more often than they occur.

The test system of this assay is PfSIP2 AP2 domain 1 (GST-tagged). The assay can be described thus: gcPBM binding intensity (ln(normalized median fluorescence intensity)); higher = stronger DNA binding. A digest of the protocol:
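An Agilent 4 × 180k array carrying primer-extended double-stranded 36-bp intergenic genomic probes and negative controls received GST-tagged P. falciparum DNA-binding domains expressed in E. coli, about 25 μg on average, for 1 h. The binding buffer contained 1× PBS, 1% milk, 0.2 mg/ml BSA, 0.5% salmon testes DNA and 0.03% Triton X-100. Binding intensity is the top Masliner-normalised natural-log median intensity across replicate spots of either probe orientation, read after Alexa488 anti-GST antibody staining and a 488 nm scan.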
As for “TTATTTTAATTTTTGGTGCATATTCAAGTGTACCTT [GTGCAC_site9791]”, the “gcPBM binding intensity (ln)” value is 9.68.

TAATATAATATATAGGTGCAATATTAACAAAAATTT: the “gcPBM binding intensity (ln)” value turned out to be 9.61. For “TTTTTTGTTAAACCGGTGCATATAAATATATATATA [GTGCAC_site9989]” the value was 9.54.

Turning to “TGTAATATATGTATTGCACACCTATAACCATTATTT [CACACA_site8422]”, the “gcPBM binding intensity (ln)” value worked out at 7.17. Regarding “TGTAAATTATAACGTGCACACATATTTAAAATGAAA [CACACA_site8915]”, the “gcPBM binding intensity (ln)” value was determined as 10.6. The figure for GGAAAATACATTCCAGTGCATTAATTTATTCAACGT is 8.59; for “AAAAAAAATTATATATGTACTTATTAATCCTTATAT [XGTACX_site1389]” it is 6.86. For “AAAAAAAAAAAAAGTGCACACATAAAAATATGATCT [CACACA_site8090]” the value was 11.2; for CATGAATATTTTAATGTGCACATTTATCATTATATG, 8.69.

As for AAATAATTAGAAATAGTGCACATAATTAAGGGATAC, the “gcPBM binding intensity (ln)” value amounted to 10.1. For “ATGTAGAAGTAATGCACACATATGTATTTATATATA [CACACA_site5391]” the value was 7.26; for “TTTTTTTATATTATACGCACTAATATATATATATAT [XGTACX_negctrl_site40]”, 8.94; for “GTTTAACTGTTTTATACACACAATGTATACAATAAA [CACACA_site2959]”, 7.02. The figure for “TTTGGATAAAAAATATGTACACACATATAGATATCT [XGTACX_site5660]” is 6.9; for “AAAAAAAATGATAATATACACACTTATGGGAGAGCG [CACACA_site2516]” it is 6.97. For “ATCTTATATCGTAGAGATTTTTTTTTTTTTTCATTT [XGTACX_negctrl_site140]” the value was 6.7; for “AGAACATGCAAACATGCACACAGAAAAAAAAAATAT [CACACA_site8442]”, 8.26; for “CATATATAAATATATACACACATATATATATATATA [CACACA_site1365]”, 9.43.

On to “TATACATATATTATATGTACATATATATATAATATA [XGTACX_site2942]”, for which the “gcPBM binding intensity (ln)” value was 7.26. For “TTAATTACACAAAAAAGTACTTGATATTGTTTATTA [XGTACX_site3449]” the value was 6.85; for “TGCGGAAATAAGTGCACACATAGATATATGTATTTT [CACACA_site3689]”, 10.8; for “AATAATATATGGTGTACACAAAAGTATAAATAATTT [CACACA_site5338]”, 7.15.

Take “TGTATGTTTGGGTGCACACATAAATATTATATATAG [CACACA_site3397]”: the “gcPBM binding intensity (ln)” value was 12.2. The figure for “AAACAATTTGGGTGTACACATGATACGTTCGATGAG [CACACA_site5160]” is 7.18; for “TATTATATTTTTATTTGTACGTAAAATTAAGTTATG [XGTACX_site2405]” it is 7.14; for “GTATATATATATATATATATATATTTTTATTTATTT [CACACA_negctrl_site589]” it is 7.42. For the sequence “CCTTTTTCTAATGGATGTACTTATTATATACATTAT [XGTACX_site281]”, the “gcPBM binding intensity (ln)” value was 7.14. For “TTTTACGTGAGTAATACACACATATAAGTTTATATA [CACACA_site4120]” the value was 6.74. For “ATATATATATTATATGCACACTAATAAGACTATTTA [CACACA_site5880]”, the “gcPBM binding intensity (ln)” value came to 9.55.

Consider “ATATATATATATAATAAACACACAAATAGATATAAC [CACACA_site9234]”, for which the “gcPBM binding intensity (ln)” value worked out at 9.02. For “AAAAAAAAAAAAAAAGCACACATATAAATATGAATA [CACACA_site8391]” the value was 7.5. With “TTAATATTGTATCCAAGTACACAAATTATTATATTT [XGTACX_site8067]”, the “gcPBM binding intensity (ln)” value was determined as 7.11.

As for “ATTTTTTTTTTTTTATGTACATATAGGTGCAAATCA [XGTACX_site6748]”, the “gcPBM binding intensity (ln)” value came out at 11.4. The figure for “ATAATGAAAACAAGCACACATACATAAAATAAAATA [CACACA_site3257]” is 7.04; for “CAAATATGTCTTATTCGTACACATATATATATATAT [XGTACX_site8817]” it is 9.64. The figure for “ATATGGATTATACATACATGCATACATACATACATA [TGCATGCA_site475]” is 7.1. With “GTTGTGTAATTCGTAACACACATAAAATATATATAA [CACACA_site6059]”, the “gcPBM binding intensity (ln)” value worked out at 6.97.

Consider “TTGCACTCGTAAAAAGCACACATATAAAAACATTTA [CACACA_site7997]”, for which the “gcPBM binding intensity (ln)” value is 8.15.

For the sequence “ATTAAGACACATTGCACACGTGCACCCATAGAAAAA [CACACA_site408]”, the “gcPBM binding intensity (ln)” value came to 12.2. Regarding “TATAATTTATTAAGGGGTACATATATTTCATGATAA [XGTACX_site5141]”, the “gcPBM binding intensity (ln)” value amounted to 7.19. Consider “TAAAAGAAATAAGGTGCACACATATACATATATATA [CACACA_site8037]”, for which the “gcPBM binding intensity (ln)” value worked out at 11.8. The figure for “ATTGTAAGGAAACACACACACATATATATGTATATA [CACACA_site676]” is 7.07; for “ATCATATGTATGCATACACACAAAAAGTTATTTATA [CACACA_site6325]” it is 7.06; for “AGATATATATATAGGTGTACTGGAATGAAATTGTTT [XGTACX_site8200]” it is 6.94. For the sequence “ATATATATGTATATGTGTACTTATATTTGTCATTTT [XGTACX_site1317]”, the “gcPBM binding intensity (ln)” value is 7.11. The figure for “TATAATGCTCTTCTTTGTACATATTATGATTATATT [XGTACX_site2332]” is 7.15; for “TTTATAAATATTCTCACACACTTTTTATTTTAACAA [CACACA_site6454]” it is 6.93. For “ATAAAATTATTATATACATGCAAAATTAATATATTG [TGCATGCA_site507]” the value was 6.84; for “TATATATATATGTGCACACATATATAATATGTATAA [CACACA_site715]”, 9.37; for “TTTATATTTATGATGGGTACACAAAATTTTACCCAT [XGTACX_site1504]”, 6.96. The figure for “TTTTTTATTTTGTGCACACACATAAAAATATATATA [CACACA_site761]” is 9.42.

Consider “ATTCTAAATATCAGTGCACACATTTCTACGCAAAGT [CACACA_site474]”, for which the “gcPBM binding intensity (ln)” value was determined as 9.9.

With “ATACTAACATTTTTTTGTACATATAACTATAAAATA [XGTACX_site1033]”, the “gcPBM binding intensity (ln)” value was 7.32. For “AAAAGACATTTTTTTTTATAAATACACACGTACGTG [TGCATGCA_negctrl_site281]” the value was 6.95; for “AAAGAAATAAGGTGCACACATATACAGATATATATA [CACACA_site4399]”, 11.9. The figure for “AGCAAAACAAAAAAATTAAAATTAACATATAATCAT [GTGCAC_negctrl_site393]” is 6.7; for “ACATGAATATATACACGTACATATATACATATATAT [XGTACX_site5872]” it is 7.42; for “TAATTAGCATAATACACATGCATACATTTATATATA [TGCATGCA_site542]” it is 7.01. The figure for “TTATTTATGAGGGTGACACACAAAAGAGTGTTAAGA [CACACA_site277]” is 6.75. In the case of “ATATATATATATATATGTACGTACTCAGTTATGCCT [XGTACX_site453]”, the “gcPBM binding intensity (ln)” value is 9.2. The figure for “TAATGTTGAGAATTTTGTACATATAGATCAATTTAT [XGTACX_site5426]” is 6.84; for TTTTTTTTTTTTGAGGTGCATATATCAGATCAATAT it is 10.6; for TTTTATATTTTAAGAGTGCATTTTATATCTTTTTCT it is 8.74.

Take “ATAGAACAATTCAGAAGTACATAAAAAGAAAAATTT [XGTACX_site3015]”: the “gcPBM binding intensity (ln)” value was found to be 6.9.

Consider “GAAGTTAGTGTTGACTGTACATATATATGTATATAT [XGTACX_site7243]”, for which the “gcPBM binding intensity (ln)” value stood at 7.21. As for “ACATATGGCACATATGTACACACGTATAGATAATAT [CACACA_site2024]”, the “gcPBM binding intensity (ln)” value stood at 7.19.

“GCATATTTTATAATTTTACACACCATATAAAATAAT [CACACA_site8904]”: the “gcPBM binding intensity (ln)” value is 7.2. For “ACAAAAAAAAACGTGGTGCATTAATAATATTGTATA [GTGCAC_site9469]” the value was 10.3; for “ACATTGCACCCGTGCACACATAGAAAAATAATTCTT [CACACA_site409]”, 12.2.

Regarding ACTAATAACAAAAGCTTGCACTTTTTTTTTCCTAAT, the “gcPBM binding intensity (ln)” value was found to be 7.82.

For “AAAACCTAAAAGTCTTAAATTTTAAATATACCTACA [GTGCAC_negctrl_site492]”, the “gcPBM binding intensity (ln)” value came to 6.6. For TATGTATGTGCTTGTGCGCACCGATAATATAGCCAA the value was 9.96. For “TTATAAAAAATTTTAGTGCATATATGATTTATATAT [GTGCAC_site9831]” the value was 8.21; for “ATCTATATCTATAATACACACATCATAAAATATGTA [CACACA_site7230]”, 7.19. The figure for “TTTTGTTTTAATTTTATTTGATTTTATTTGATTTAT [CACACA_negctrl_site692]” is 6.69; for “AAGATCGCATGAAATGAACACACATAAAAAAAATAT [CACACA_site9353]” it is 7.05. With “ATAATAAAAAAAAATGCACACATATATATATATATA [CACACA_site8766]”, the “gcPBM binding intensity (ln)” value worked out at 9.29. The figure for “ATTATATATAAGAAGAGTACTGAATATGTGCAATAT [XGTACX_site4471]” is 7.43. For “AAAAAAAAAAAAGAAAAATATATATATAAATAAATA [GTGCAC_negctrl_site569]” the value was 6.98. For “TTACTTAAATATAAGTGTCCTCAAAAAAAAAAAAAA [XGTACX_site460]” the value was 6.94.

As to “AAAAAAAAAAAAAACACACACATGCACCTCATATTA [CACACA_site556]”, the “gcPBM binding intensity (ln)” value worked out at 11.4.

“ACCTATTTCAAACACACACACACACCCACAAACATA [CACACA_site977]”: the “gcPBM binding intensity (ln)” value was determined as 7.62. Turning to “TGGAGGTCAGTTCACAGTACCCAGAAAACTCTACGA [XGTACX_site2561]”, the “gcPBM binding intensity (ln)” value was found to be 6.58. For “AGGTAGAAAAAAGACACACACATTAGATATTTATAT [CACACA_site6313]” the value was 6.87.

On to “ATCTATTTCTATTGTTGTACTTATTTTTCATTGTTT [XGTACX_site6942]”, for which the “gcPBM binding intensity (ln)” value stood at 7.27.

“AAAAAAAAAATTTAGGTGCATACAAATAAATTATAT [GTGCAC_site9521]”: the “gcPBM binding intensity (ln)” value is 9.85.

Turning to “GCACTAAAAAAATAAACACACAGATTTATATAATAT [CACACA_site1381]”, the “gcPBM binding intensity (ln)” value amounted to 6.83. For the sequence “TATTAGTCGAATGATGTACACACATACAAAACATTT [CACACA_site9331]”, the “gcPBM binding intensity (ln)” value amounted to 6.96. For “AATTTGAAATATGTGGTGCAGTTATATAATATGTTT [GTGCAC_site9885]” the value was 10.3; for CATGAGGTATAAAAGGTGCAAATTAATGAGAACATT, 11.1.

Regarding “AATTATATGAAATAAACACACATATGCAATATTGCA [CACACA_site6988]”, the “gcPBM binding intensity (ln)” value is 6.98.
